The source of these data is PubChem BioAssay (NCI).

About 83,000 compounds went through this panel and 20% of them were active in at least one assay; those are over-represented in the sample as a whole.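 96-well plates, one dose, 48 hours. Percent growth reported; active if below 10.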 Values without a mark were called inactive. The source made the active and inactive calls.

Assay in all cases: NCI-60 one-dose screen, 48 h (100 = growth as untreated, 0 = no growth, -100 = all killed)
What all share (conditions): 10 µM unless noted

For experiment [1], the system named is HCT-15 colon.
Experiment [2] has as its system HT29 colon.
In experiment [3] the test system is SNB-75 CNS.
For experiment [4], the system named is SNB-19 CNS.
Experiment [5] relates to U251 CNS.
Experiment [6] deals with PC-3 prostate.
Experiment [7] has as its system UACC-62 melanoma.
In experiment [8] the test system is LOX IMVI melanoma.
For experiment [9], the system named is SK-MEL-28 melanoma.
The subject of experiment [10] is SK-MEL-5 melanoma.

Consider `CCN(CC)c1ccc(/C=C/c2cc(C)c3ccccc3n2)cc1`, for which the growth in experiment [1] is 29.8%; in experiment [2], 8.05% (active); in [3] it was 42.7%; in experiment [4] it was 59.7%; in experiment [5] it was 43%; in [6], 65%. Also, the growth in experiment [7] was 38.4%; in [8], 52.2%; in [9], 55.1%.
Consider `O=C(O[C@@H]1Cc2c(O)cc(O)cc2O[C@@H]1c1cc(O)c(O)c(O)c1)c1cc(O)c2c(c1)OCO2`, for which the growth in experiment [1] was 104%; in experiment [2], 95.3%; in experiment [3] it was 93.8%; in experiment [4] it was 104%; in experiment [5], 83.4%; in experiment [6], 83.6%. Moreover, the growth in [10] is 98.5%; in experiment [9], 101%.
On to `COc1ccc(-c2n[nH]nc2-c2cc3ccccc3s2)cc1O`, for which the growth in experiment [1] is 20%; in [2], 29.9%; in [3] it was 35.5%; in experiment [4], 27.6%; in experiment [5], 15.8%; in [6], 16%. The growth in experiment [7] was 33.7%; in experiment [8], 20.6%; in experiment [9], 38.4%.
Turning to `CN(C)c1ccc(C(=O)c2ccc(N(C)C)c(N)c2)cc1N`, the growth in [1] was 26%; in experiment [2] it was 9.95% (active); in experiment [3], -11.3% (active); in experiment [4] it was 45.3%; in experiment [5] it was 34.4%; in experiment [6] it was 49.3%. Besides, the growth in experiment [10] is 3.25% (active); in experiment [9], 61.9%.
Consider `CC(C)C[C@@H](NC(=O)[C@@H](Cc1ccccc1)NC(=O)c1cnccn1)B1O[C@H]2[C@H](O)[C@@H](C(=O)NCCCC[C@@H]3NC(=O)[C@@H](Cc4ccccc4)NC(=O)[C@H](CC(=O)O)NC(=O)CNC(=O)[C@H](CCCN=C(N)N)NC3=O)O[C@@H](CN)[C@H]2O1`, for which the growth in experiment [1] was -54% (active); in experiment [2] it was -73.4% (active); in experiment [3], -65.4% (active); in experiment [4], -10.1% (active); in experiment [5], -58.6% (active); in experiment [6], -34.3% (active). For the same compound, the growth in [7] is -36.7% (active); in experiment [8] it was -86.1% (active); in experiment [9], -30.1% (active).
In the case of `CCOC(=O)C1OC1(c1ccccc1)c1ccccc1` (centres undefined), the growth in [1] is 109%; in experiment [2] it was 107%; in [3] it was 108%; in experiment [4] it was 107%; in [5], 100%; in [6], 98.7%. The growth was 98% in experiment [7], 113% in [8] and 119% in experiment [9].
For `COC(=O)[C@]12CC[C@@H](C)[C@H](C)[C@@H]1C1=CC[C@@H]3[C@@]4(C)C[C@@H](OC(C)=O)[C@H](O)[C@@](C)(CO)[C@@H]4[C@H](O)C[C@@]3(C)[C@]1(C)CC2`, the growth was -94.5% (active) in experiment [1]; -95.4% (active) in experiment [2]; -83.1% (active) in experiment [3]; -71.7% (active) in [4]; -84.1% (active) in [5]; -100% (active) in [6]. Besides, the growth in experiment [10] is -98.5% (active); in [9], -86% (active).
Consider `COc1ccc(-c2cc(-c3cccs3)n(N=O)c(=O)c2C#N)cc1`, for which the growth in experiment [1] was 129%; in experiment [2], 107%; in [3], 88.9%; in [4], 99.1%; in [5], 112%; in [6] it was 104%. Moreover, the growth in [7] is 95.4%; in experiment [8], 96.3%; in experiment [9] it was 124%.
`CC1=NN(c2ccc(S(=O)(=O)O)cc2Cl)C(=O)C1`: the growth is 112% in [1]; 109% in experiment [2]; 90.2% in experiment [3]; 96.2% in [4]; 107% in experiment [5]; 103% in experiment [6]. In addition, the growth is 103% in [7], 104% in [8] and 122% in experiment [9].
Take `CCCCN1CCCCn2c1nc1c2c(=O)n(C)c(=O)n1C`: the growth in experiment [1] was 108%; in experiment [2], 102%; in [3] it was 94.1%; in experiment [4], 104%; in experiment [5], 95%; in experiment [6] it was 108%. For the same compound, the growth in [7] was 101%; in experiment [8], 99%; in [9], 117%.
Take `COc1cc(NC(C)CN(CC(C)C)C(C)C)c2ncccc2c1` (centres undefined): the growth in experiment [1] was 101%; in experiment [2], 97.5%; in [3], 80.4%; in experiment [4], 116%; in [5], 100%; in experiment [6], 80.5%. The growth in experiment [7] is 106%; in [8] it was 94.7%; in experiment [9], 122%.
Take `CCCNc1nc(N(C)O)nc(N(C)O)n1`: the growth was 26.5% in experiment [1]; 40.7% in [2]; 77.3% in experiment [3]; 38.3% in [4]; 27.8% in experiment [5]; 51.9% in experiment [6]. Moreover, the values for the growth in [7], in experiment [8] and in [9] were 31.5%, 22.9% and 41.4%, respectively.
Consider `Cn1c2c(Cl)c(Cl)ccc2c2c(C#N)c[nH]c(=O)c21`, for which the growth is 99% in [1]; 99.5% in experiment [2]; 91.9% in experiment [3]; 97.3% in experiment [4]; 101% in experiment [5]; 74.3% in experiment [6]. Further, the growth in experiment [7] was 93.4%; in experiment [8], 91.9%; in [9] it was 114%.
